Screening data (PubChem)
A selection: hits, their analogues and other compounds. The true share with any hit is near 3.3%.
AmpC inh detg – AmpC beta-lactamase inhibition with detergent present; hit rate 0.041% among 370,000; P00811; Potency, µM (doses to about 114 µM), without a hit: at the top dose activity change, negative = inhibition, hits mostly inhibitors; AmpC hydrolysis of nitrocefin, absorbance 480 nm, 0.01% Triton;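 note: 0% = no-compound wells and -100% = no-enzyme wells; nearly all actives have a fitted effect of over 25% in size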
Target sequence (P00811 whole entry, looked up): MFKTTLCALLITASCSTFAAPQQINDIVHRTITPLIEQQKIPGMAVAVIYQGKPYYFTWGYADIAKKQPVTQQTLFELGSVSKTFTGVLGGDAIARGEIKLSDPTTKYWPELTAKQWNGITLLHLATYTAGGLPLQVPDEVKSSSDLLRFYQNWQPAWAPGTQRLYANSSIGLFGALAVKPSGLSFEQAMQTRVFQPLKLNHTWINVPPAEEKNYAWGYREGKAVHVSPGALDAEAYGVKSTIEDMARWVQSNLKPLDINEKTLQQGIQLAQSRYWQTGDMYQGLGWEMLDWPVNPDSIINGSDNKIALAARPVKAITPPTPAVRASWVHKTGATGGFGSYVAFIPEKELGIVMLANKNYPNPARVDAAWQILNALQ
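AmpC (5.3 nM in the dispensed reagent) in 20 mM phosphate pH 7.0 with 0.01% (detergent screen) or 0.0001% Triton X-100 was preincubated with compounds for 15 min at room temperature. Nitrocefin was then added from an 800 uM solution, and hydrolysis was followed at 480 nm.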
Sm TGR inh – inhibitors of Schistosoma mansoni thioredoxin glutathione reductase | Potency, µM (series often up to 114 µM), inactives show at the highest dose activity change, negative = inhibition, actives largely listed as inhibitors | purified TGR, DTNB reduction, TNB absorbance 405 nm | hit rate 3% among 360,000 | Q962Y6; note: nearly all actives have a fitted effect of over 60% in size
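First, TGR (20 nM dispensed) and NADPH were mixed with compound. Second, a 15 min room-temperature incubation followed. Third, further NADPH and then DTNB were added to start the reaction. Finally, TNB absorbance was monitored kinetically.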
AmpC inh no detg – inhibitors of E. coli AmpC beta-lactamase without detergent. AmpC nitrocefin hydrolysis, absorbance 480 nm, 0.0001% Triton. AID 485341. P00811. hit rate 0.52% among 330,000. Potency, µM (series often up to 57.1 µM), for the others: top-dose activity change, negative = inhibition, hits mostly inhibitors;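 note: plate controls were no compound for no effect and no enzyme for full effect; nearly all actives have a fitted effect of over 20% in size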
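AmpC (5.3 nM in the dispensed reagent) in 20 mM phosphate pH 7.0 with 0.01% (detergent screen) or 0.0001% Triton X-100 was preincubated with compounds for 15 min at room temperature. Nitrocefin was then added from an 800 uM solution, and hydrolysis was followed at 480 nm.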
Active calls of the source: *. Calls come from the whole dose curve; as a rule, active = well fitted curve in the direction sought with a large enough effect; inconclusive = small, poorly fitted or top-dose-only effect, or another doubt; inactive = no such curve, though single readings can be large; an effect the other way counts as inactive or inconclusive. Unless noted, % is set by controls: 0 for no effect and ±100 for the full control effect; potency is the fitted concentration of half-maximal effect.

Results for O=C(Nc1ccc(Cl)cc1)NC1CCCC1Cc1ccco1 (stereo not given) ?
AmpC inh detg: -2%; Sm TGR inh: 45µM*; AmpC inh no detg: -35%

Results for O=C(COC(=O)c1ccccc1NCCO)NNC(=O)c1cccs1 ?
AmpC inh detg: inconclusive; Sm TGR inh: 1%; AmpC inh no detg: -7%

What do the screens show for `CCOC(=O)Cc1csc(NS(=O)(=O)c2ccc([N+](=O)[O-])cc2)n1`?
AmpC inh detg: 3%; Sm TGR inh: -2%; AmpC inh no detg: -32%

How did CCCCNC(=O)c1c(C)oc2ncn(CC(C)C)c(=O)c12 do in these assays?
AmpC inh detg: -9%; Sm TGR inh: 0%

What do the screens show for `COc1ccccc1C(=O)NNC(=O)CN1C(=O)c2ccccc2C1=O`?
AmpC inh detg: 2%; Sm TGR inh: 2%; AmpC inh no detg: -21%

What do the screens show for `COc1cccc(N2CCN(C(=O)CCn3nc(C)c(S(=O)(=O)N4CCCC4)c3C)CC2)c1`?
AmpC inh detg: 13%; Sm TGR inh: 0%

What do the screens show for `Cc1ccc(N2C(=O)C(CC(=O)Nc3ccc(F)cc3)N(CCC3=CCCCC3)C2=O)cc1` (stereo not given)?
AmpC inh detg: -1%; Sm TGR inh: -2%

What do the screens show for `Cc1ccc(C)c(-c2nnc(NC(=O)CCS(=O)(=O)c3ccc(F)cc3)o2)c1`?
AmpC inh detg: -7%; Sm TGR inh: -10%; AmpC inh no detg: -1%

How did CC(=O)N1CCc2cc(CNC(=O)Cc3ccc(F)cc3)ccc21 do in these assays?
AmpC inh detg: 1%; Sm TGR inh: -15%

Results for CCCCNC(=O)c1ccc2nc(-c3ccco3)c(-c3ccco3)nc2c1 ?
AmpC inh detg: -9%; Sm TGR inh: 7.9µM*; AmpC inh no detg: -35%

Results for COc1cccc(C(=O)NCCS(=O)(=O)NCc2ccco2)c1 ?
AmpC inh detg: 5%; Sm TGR inh: inconclusive; AmpC inh no detg: -15%

What do the screens show for `CCC(=O)NC(C)c1cc(Cl)c2cccnc2c1O` (stereo not given)?
AmpC inh detg: -3%; Sm TGR inh: -4%; AmpC inh no detg: -7%

Results for CC(=O)c1ccc(NC(=S)Nc2cccc3cnccc23)cc1 ?
AmpC inh detg: 8%; Sm TGR inh: 20µM*; AmpC inh no detg: -9%

Results for Clc1cc(NCc2cccs2)ccc1N1CCOCC1 ?
AmpC inh detg: -1%; Sm TGR inh: 45µM*; AmpC inh no detg: -12%

What do the screens show for `CCc1cc(=S)n2c([nH]c3ccccc32)c1C#N`?
AmpC inh detg: -10%; Sm TGR inh: 1.6µM*; AmpC inh no detg: -32%

Results for COc1c(C)cccc1C(=O)Nc1cccc2ccc(C)nc12 ?
AmpC inh detg: -2%; Sm TGR inh: -3%

How did CCc1ccc(NC(=O)[C@H](C)NC(=O)C2CCN(C(=O)[C@@H](N)Cc3ccccc3)CC2)cc1 do in these assays?
AmpC inh detg: -7%; Sm TGR inh: 0%; AmpC inh no detg: 14%

Results for CCC1=NN2C(=N)/C(=C\c3cccn3-c3ccc(C)cc3C)C(=O)N=C2S1 ?
AmpC inh detg: inconclusive; Sm TGR inh: -1%; AmpC inh no detg: 25µM*

How did CCOC(=O)c1ccc(N2C(=O)CC(Nc3ccc(O)cc3)C2=O)cc1 (stereo not given) do in these assays?
AmpC inh detg: -2%; Sm TGR inh: -2%; AmpC inh no detg: -16%

How did COC(C[C@H](O)C[C@@H](O)COCc1ccccc1)OC do in these assays?
AmpC inh detg: -5%; Sm TGR inh: 0%; AmpC inh no detg: -24%

Results for Cc1ccccc1-n1nnnc1SCC(=O)NNC(=O)c1ccc(NC(=O)CC#N)cc1 ?
AmpC inh detg: 0%; Sm TGR inh: -1%; AmpC inh no detg: -17%

What do the screens show for `C#CC(=O)N(c1ccc(OC)cc1OC)C(C(=O)NC1CCCC1)c1cccs1` (stereo not given)?
AmpC inh detg: -4%; Sm TGR inh: 1.6µM*; AmpC inh no detg: 10%

How did CCOC(=O)c1cnc(-c2ccccc2)nc1C(F)(F)F do in these assays?
AmpC inh detg: 1%; Sm TGR inh: 0%; AmpC inh no detg: -2%

What do the screens show for `COc1ccc(CNC(=O)COC(=O)CC2CCCC2)cc1`?
AmpC inh detg: -13%; Sm TGR inh: -7%; AmpC inh no detg: -11%

Results for COc1cc([C@@H]2OC[C@@H]3[C@H]2CO[C@@H]3c2ccc3c(c2)OCO3)ccc1O ?
AmpC inh no detg: -21%
